Inhibition data for 95 compounds are collected here from PubChem BioAssay AID1063 (University of Pittsburgh Molecular Library Screening Center, 2008).

The structures appear in SMILES notation. The campaign covered roughly 200,000 compounds. About 18,000 (9%) were called active. Many of the other results were omitted from the sample, so actives are more common in it than they were. Unmarked numbers belong to inactive results. No stated cut-off is given here; in the data, active means inhibition above about 50%; inactive means the rest.

The nature of the experiment: antileishmanial activity against promastigotes – primary screen (AID 1063).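 Further: promastigotes grown with compound for 44 hours at 28 °C.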 The following applies: Leishmania major promastigotes, resazurin fluorescence viability; at 10 µM; active compounds read high. In general terms: The colour change of resazurin is a common sign of viable cells or microbes.
For orientation: inhibition means the relative decrease from the control value, in per cent. `Cc1[nH]c2ccccc2c1/C=C(/C#N)C(=O)NC(C)C`: the inhibition is 16.4%. Take `Cc1ccc(N2C(=O)C3CC3C2=O)cc1` (stereo not given): the inhibition is -5.37%. As for `CCN(CC)CCOc1ccc2c(c1)C(=NNC(=O)c1ccccn1)c1cc(OCCN(CC)CC)ccc1-2`, the inhibition is 101% (active). In the case of `Cc1cccc(C(=O)NC(=S)N2CCN(c3ccc([N+](=O)[O-])cc3)CC2)c1`, the inhibition was 36.9%. Next, `C(=N\Nc1ccc2ccccc2n1)/c1ccc2c(c1)OCO2`: 52.1% (active); `COc1ccc(OC)c(NC(=O)CSc2nc3cccnc3n2C)c1`: -3.05%; `O=C(Nc1ccccc1)OCc1cn(-c2ccc(Cl)cc2)nn1`: -4.84%. On to `O=C1c2ccccc2NC(c2ccccn2)N1NS(=O)(=O)c1ccccc1` (stereo not given), for which the inhibition is 2.46%. Take `CCCCCOC(=O)NCCOC(=O)Nc1ccc(C(=O)OCC)cc1`: the inhibition is 59.2% (active).

Turning to `COc1ccc(/C=C/C(=O)Nc2cccnc2)cc1OC`, the inhibition was -4.52%. For `O=C(Nc1ccc2c(c1)OCO2)c1ccc(N2C(=O)c3ccccc3C2=O)cc1` the value was -0.72%. In the case of `COC(=O)C1=C(N)Oc2c(oc(CO)cc2=O)C1c1c(F)cccc1Cl` (stereo not given), the inhibition was 10.5%. For `Cc1ccc(S(=O)(=O)N(C)CC(=O)OCC(=O)N2CC(=O)Nc3ccccc32)cc1` the value was 0.63%; for `Cn1c(=O)c2c(ncn2CC(COCc2ccccc2Cl)OCc2ccccc2Cl)n(C)c1=O` (stereo not given), 96.2% (active); for `OC(COc1cccc2ccccc12)CN1CCN(c2ccccn2)CC1` (stereo not given), -1.28%. For `Cn1c(=O)[nH]c(=O)c2c1nc(N(CCO)Cc1ccccc1)n2Cc1ccccc1Cl` the value was 23.7%; for `COc1cccc(OC)c1C(=O)Nc1ccc(N2CCCCC2)cc1`, -1.53%.

Consider `COc1ccc(N2CCN(C(C)=C3C(=O)c4ccccc4C3=O)CC2)cc1`, for which the inhibition is 0.6%. As for `Cc1nc2ccccc2cc1C(=O)N/N=C/c1ccc([N+](=O)[O-])cc1`, the inhibition was -3.55%. Next, `Cc1ccnc(SCC(N)=O)n1`: -7.56%; `CCCCCC(=O)Nc1ccc2oc(-c3ccncc3)nc2c1`: 96.4% (active); `O=C(NNC1=C(C(=O)C(F)(F)F)CCC1)c1ccncc1`: -0.87%. Consider `O=C(Cc1ccc(F)cc1)N/N=C/c1ccc2c(c1)OCO2`, for which the inhibition was -2.74%. Next, `Cc1ccc(-n2c(C)cc(/C=N\NC(=O)CC(=O)NC(C)C)c2C)cc1`: -3.17%. For `CN(CC(=O)N1CCN(c2ccccc2)CC1)S(=O)(=O)c1cccs1` the value was -7.19%; for `C=CCn1c(=NC(=O)c2cccs2)sc2cc(NC(C)=O)ccc21`, 9.06%; for `CCOC(=O)c1cc2c(=O)n3ccccc3nc2n(CC(C)C)c1=NC(=O)c1c(-c2c(F)cccc2Cl)noc1C`, 98.8% (active).

Take `Cc1c(CN2CCC(CO)(CCOc3ccccc3)CC2)[nH]c2ccc(Cl)cc12`: the inhibition was 100% (active). `COc1ccc(NC(=S)Nc2ccccc2Cl)cn1`: the inhibition is 6.52%.

In the case of `CCN(CC)S(=O)(=O)c1ccc(N(C)Cc2cccc(OC)c2OC)nc1`, the inhibition was 8.96%. For the compound `O=C1NC(=O)C2C1C(c1ccc([N+](=O)[O-])cc1)=NN2Cc1ccccc1` (stereo not given), the inhibition was -2.02%. On to `C/C(=N/NC(=O)c1ccc(NC(=O)c2ccc(F)cc2)cc1)c1ccccc1`, for which the inhibition is -6.46%. Next, `CCn1c(=N)c(C(=O)NCCCOC)cc2c(=O)n3cccc(C)c3nc21`: 28.4%. For `CC(=O)Nc1ccc(NC(=O)COc2ccc(S(=O)(=O)NC(C)c3ccccc3)cc2)cc1` (stereo not given) the value was -0.2%; for `Cc1cc(C(=O)Nc2ccccc2N2CCOCC2)c2ccccc2n1`, 1.07%. For `COc1ccc2c(c1)C=CC1(O2)N(CCO)c2ccccc2C1(C)C` (stereo not given) the value was 99.2% (active). As to `COc1ccc(NC(=O)c2c(C)oc3c2CCCC3)cc1`, the inhibition is -5.6%. For `CS(=O)(=O)N(CC(O)Cn1c2ccccc2c2ccccc21)c1cccc2ccccc12` (stereo not given) the value was 100% (active); for `Cn1c(=O)n(C)c2cc(NS(=O)(=O)c3ccc(F)cc3)ccc21`, 4.59%; for `C=CCOc1c(CNn2cn[nH]c2=S)cccc1OC`, 25.5%.

On to `O=C(NCCCN1CCOCC1)c1ccc([N+](=O)[O-])cc1[N+](=O)[O-]`, for which the inhibition is 57.7% (active). `C/C(=N\OCC(=O)Nc1ccc(Br)cc1)c1cccs1`: the inhibition was -1.5%. Next, `NC(=O)COc1ccc(C23CC4CC(CC(C4)C2)C3)cc1`: 2.36%. On to `CCN1CCc2nc(NC(=O)c3cc(F)c(F)cc3Cl)sc2C1`, for which the inhibition is -0.49%. Next, `CCO/C=C1\C(=O)N(c2ccc(OCC)cc2)C(=O)c2ccccc21`: 0.41%.

Turning to `CCN(c1ccccc1)S(=O)(=O)c1ccc(NC(=O)C(C)(C)C)cc1`, the inhibition is 0.65%.

Consider `COC(=O)c1c(C(=O)OC)c(-c2cccc(C)c2)n2c1CS(=O)C2` (stereo not given), for which the inhibition was -12.1%.

Take `CS(=O)(=O)n1nc(-c2ccco2)nc1N`: the inhibition is -6.28%. For the compound `CCOC(=O)c1ccc(NC(=O)CSc2ncccn2)cc1`, the inhibition was 0.48%. For `Fc1ccc2[nH]c3c(N4CCSCC4)ncnc3c2c1` the value was 35.5%; for `CCOC(=O)c1cc2c(=O)[nH]c(C(Cl)(Cl)Cl)nc2o1`, -8.22%. Next, `COc1ccc(/C(N)=N/OC(=O)Cc2ccccc2)cc1`: -6.43%; `OCCC1CN(Cc2cnc(-c3ccccc3)s2)CCN1CCc1ccccc1` (stereo not given): 83.7% (active). For `CCCCn1ccnc1C(=O)c1cccc(S(=O)(=O)N2c3ccccc3CC2C)c1` (stereo not given) the value was 0.6%.

For `CCCCC(=O)NNC(=S)NC(=O)C(c1ccccc1)c1ccccc1`, the inhibition was 22.8%.

Turning to `CCS(=O)(=O)Nc1ccc(C2=NN(C(C)=O)C(c3cccs3)C2)cc1` (stereo not given), the inhibition was 0.67%. Next, `CN(C)CCOc1cccc(Br)c1`: -3.33%. For `Cc1cc(C(=O)N/N=C/c2cc([N+](=O)[O-])cc(C)c2O)n[nH]1` the value was 80.3% (active).

`O=[N+]([O-])c1cc(S(=O)(=O)N2CCCC2)ccc1NN=C1CCCC1`: the inhibition was 72.8% (active).

Take `O=C(OCc1ccc([N+](=O)[O-])cc1)c1ccccn1`: the inhibition was -0.28%. `CNC(=O)c1[nH]cnc1C(=O)N[C@@H](CC(C)C)C(=O)OCc1ccccc1`: the inhibition is 0.78%. Consider `O=[N+]([O-])c1ccc(N2CCNCC2)cc1NCc1cccnc1`, for which the inhibition was -1.11%. Turning to `NC(=O)c1ccccc1N(Cc1ccccc1)S(=O)(=O)c1ccccc1`, the inhibition is 2.81%.

For `Cc1nn(CC(=O)NCc2ccccn2)c(C)c1[N+](=O)[O-]`, the inhibition was -2.73%.

`O=C(Cc1ccc(F)cc1)N1CCN=C1SCc1cccc([N+](=O)[O-])c1`: the inhibition is 46.3%.

As for `Cc1ccc(C(=O)COc2cccc(NC(=O)c3ccco3)c2)cc1`, the inhibition is 64.6% (active). With `Cc1cccc2cc(CN(Cc3cccs3)C(=S)NCc3ccco3)c(=O)[nH]c12`, the inhibition is 46%. For `Cc1[nH]c2ccccc2c1C(=O)COC(=O)c1c(-c2ccccc2)noc1C` the value was 95.7% (active). Turning to `O=[N+]([O-])/C(N=Nc1ccccc1)=N\Nc1ccccc1`, the inhibition is 0.84%. Next, `O=C(Nc1cccc(C(F)(F)F)c1)c1ccc(N2CCNCC2)c([N+](=O)[O-])c1`: 100% (active); `COCC(C)NC(=O)c1ccc(Cl)c(Cl)c1` (stereo not given): -3.5%. Consider `CCOC(=O)N1CCN(C(=O)Cn2cnc3ccccc3c2=O)CC1`, for which the inhibition is -4.19%. Turning to `CCCc1[nH]nc2c1C(c1ccc(OC(=O)c3ccco3)cc1)C(C#N)=C(N)O2` (stereo not given), the inhibition is 15.8%. As for `COCCN(C(=O)C(C)C)c1nnc(-c2ccc(C(C)(C)C)cc2)s1`, the inhibition is 8.79%. Next, `CN(C)c1ccc2c(=O)[nH][nH]c(=O)c2c1`: -5.2%. Next, `O=C(CSc1nc2ccccc2o1)N1c2ccccc2Sc2ccc(Cl)cc21`: 71.7% (active); `COCC1CCCN(Cc2cn[nH]c2-c2cc3ccccc3o2)C1` (stereo not given): 11.4%; `O=C(N/N=C/c1cc([N+](=O)[O-])ccc1O)/C(=C\c1cccs1)NC(=O)c1ccccc1`: 85.6% (active). For `Cc1ccc(-c2cc(C(=O)N3CCc4ccccc4C3)no2)cc1`, the inhibition is -3.45%. For `CCOc1ccc(S(=O)(=O)n2ccnc2)c2ccccc12` the value was -5.02%. As for `COc1ccc(-c2[nH]ncc2CN(C)Cc2cc(C)[nH]n2)c(F)c1`, the inhibition is -3.28%. Consider `CCSc1nc(C)c(CCOc2cccc(C)c2)c(=O)[nH]1`, for which the inhibition was -3.36%. Next, `COc1cc(C(=S)N2CCOCC2)ccc1O`: -5.63%; `CC(=O)c1ccc(NC(=O)N[C@@H](Cc2ccccc2)C(=O)O)cc1`: -5.12%; `CCOc1ccc(C2c3[nH]c4ccccc4c3CCN2Cc2cn(CC)nc2C)cc1` (stereo not given): 64.3% (active). Next, `CS/C(=C\[N+](=O)[O-])Nc1ccc(C)cc1`: -1.56%; `CCN(c1ccccc1)S(=O)(=O)c1ccc(N)cc1`: -4.44%; `CC(Nc1nc(N2CCN(CCO)CC2)nc2ccccc12)c1ccccc1` (stereo not given): 16.7%. As for `COC(=O)CCC(=O)N1CCCC(CO)(Cc2ccccc2)C1` (stereo not given), the inhibition is -4.47%. As for `O=C(O)C1CC(=O)N(Cc2cccnc2)C1` (stereo not given), the inhibition was -7.68%. For `Cc1nc(SCC(=O)Nc2cc(C)on2)c2c3c(sc2n1)CCCC3` the value was 1.37%.

For `COc1ccc2c(c1OC)C(=O)OC2Nc1nc(-c2ccccc2)cs1` (stereo not given), the inhibition was 99.8% (active). As for `COc1cc(CN2CCNC(=O)C2CC(=O)NCCc2ncccc2C)cc(OC)c1` (stereo not given), the inhibition is -4.29%.

On to `COc1ccc(Nc2ncc(F)c(N3CCOCC3)n2)cc1`, for which the inhibition was 19.7%. As to `CC(O)c1nc2ccccc2n1Cc1ccc([N+](=O)[O-])cc1` (stereo not given), the inhibition was -2.56%.
